# Experimental data reported in PubChem BioAssay AID1159580 (chemical genetic matrix, 2015).
# Hit rate of the full screen: of about 5,500 compounds, about 2,000 (36%) were called active. Not shown: some 18% with an inconclusive outcome. The list shows a part of the results. A number with no mark means an inactive call. Rule as the data show it: active = normalized growth mostly below about 0.91 (no sharp cut-off); inconclusive = no clear call, values can overlap the other calls; inactive = mostly above about 0.92.
# Experiment: chemical genetic growth profiling, strain panel (AID 1159580);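 also: tested at 20 µM; growth read once vehicle control cultures reached saturation at 30 °C; 1 = growth at the plate median or of vehicle wells; lower values mean less growth of the strain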
# Settings: growth OD
structure (smiles),measurement,setting,value
CCOC(=O)c1c(Nc2ccccc2)sc([N+](=O)[O-])c1N,normalized growth,"S. cerevisiae deletion strains, locus YAL013W, strain DEP1, active compounds read low",0.941
same,normalized growth,"S. cerevisiae deletion strains, locus YBR229C, strain ROT2, active compounds read low",1.01
same,normalized growth,"S. cerevisiae deletion strains, locus YDL101C, strain DUN1, active compounds read low",1.02
same,normalized growth,"S. cerevisiae deletion strains, locus YDR150W, strain NUM1, active compounds read low",0.969
same,normalized growth,"S. cerevisiae deletion strains, locus YEL061C, strain CIN8, active compounds read low",0.985
same,normalized growth,"S. cerevisiae deletion strains, locus YGR078C, strain PAC10, active compounds read low",0.985
same,normalized growth,"S. cerevisiae deletion strains, locus YHR030C, strain SLT2, active compounds read low",0.743
same,normalized growth,"S. cerevisiae deletion strains, locus YHR087W, strain rtc3, active compounds read low",0.98
same,normalized growth,"S. cerevisiae deletion strains, locus YJR043C, strain POL32, active compounds read low",0.956
same,normalized growth,"S. cerevisiae deletion strains, locus YJR075W, strain HOC1, active compounds read low",0.949
same,normalized growth,"S. cerevisiae deletion strains, locus YKL190W, strain CNB1, active compounds read low",0.977
same,normalized growth,"S. cerevisiae deletion strains, locus YLR039C, strain RIC1, active compounds read low",0.964
same,normalized growth,"S. cerevisiae deletion strains, locus YLR058C, strain SHM2 (second series), active compounds read low",1
same,normalized growth,"S. cerevisiae deletion strains, locus YLR085C, strain ARP6, active compounds read low",0.762 (active)
same,normalized growth,"S. cerevisiae deletion strains, locus YLR262C, strain YPT6, active compounds read low",0.965
same,normalized growth,"S. cerevisiae deletion strains, locus YML094W, strain GIM5, active compounds read low",0.961
same,normalized growth,"S. cerevisiae deletion strains, locus YMR219W, strain ESC1, active compounds read low",0.998
same,normalized growth,"S. cerevisiae deletion strains, locus YMR263W, strain SAP30, active compounds read low",0.931
same,normalized growth,"S. cerevisiae deletion strains, locus YMR307W, strain GAS1, active compounds read low",0.66 (active)
same,normalized growth,"S. cerevisiae deletion strains, locus YNL153C, strain GIM3, active compounds read low",0.986
same,normalized growth,"S. cerevisiae deletion strains, locus YNL298W, strain CLA4 (second series), active compounds read low",0.917
same,normalized growth,"S. cerevisiae deletion strains, locus YNL322C, strain KRE1, active compounds read low",0.985
same,normalized growth,"S. cerevisiae deletion strains, locus YNR030W, strain Alg12, active compounds read low",0.952
same,normalized growth,"S. cerevisiae deletion strains, locus YPL055C, strain LGE1, active compounds read low",0.846
same,normalized growth,"S. cerevisiae deletion strains, locus YPL241C, strain CIN2, active compounds read low",0.849 (active)
same,normalized growth,"S. cerevisiae deletion strains, locus YPR135W, strain CTF4, active compounds read low",0.783
same,normalized growth,"S. cerevisiae strains, strain wild type, active compounds read low",0.977
